Measurements from PubChem BioAssay AID504467 (National Center for Advancing Translational Sciences (NCATS), 2011).
Hit rate of the full screen: of about 330,000 compounds, about 7,700 (2.3%) were called active. About 26% were inconclusive and are not listed. The entries come from a sample that favours actives as a whole. A number with no mark means an inactive call. Calls follow the shape of the dose curve; as a rule, active = well fitted inhibition curve with a large enough effect; inconclusive = small, poorly fitted or top-dose-only effect, or effect the other way; inactive = flat fitted curve, though single readings scatter.

test: qHTS screen for small molecules that inhibit ELG1-dependent DNA repair in human embryonic kidney (HEK293T) cells expressing luciferase-tagged ELG1; conditions: HEK293T ELG1-luciferase reporter, luminescence, 16 h, DNA damage induced by 5-fluorouridine; series mostly up to 46.1 µM; activity change, negative = inhibition: at the top concentration; also: nearly all actives have a fitted effect of over 55% in size
Outline: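 Step one: seed 2,000 cells per well. Step two: pin-transfer compound or DMSO alongside 5-fluorouridine. Step three: incubate 16 hr, 37 °C, 5% CO2. Step four: add ONE-Glo, wait 30 min, read luminescence.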
% is scaled to controls: 0 for no effect and ±100 for the full control effect; potency is read from the fitted curve at half-maximal effect.

Structure (SMILES)	Potency	activity change, negative = inhibition [%]
CCN(CC)c1ccc(NC(=O)c2ccc(=O)[nH]c2)cc1S(=O)(=O)Nc1ccc(OC)cc1		6.95
CCS(=O)(=O)NCCc1ccc(OC)c(OC)c1		-10.4
O=C(Nc1cccc(C(=O)NC2CC2)c1)c1ccc(F)c(S(=O)(=O)N2CCOCC2)c1		-9.6
CCN(CC(=O)NC(C)C)C(=O)c1cc(S(=O)(=O)N2CCCCC2)ccc1N1CCCCC1		0.278
COc1ccc(S(=O)(=O)N2CCCCCC2)cc1NC(=O)Cc1ccc(OC)c(OC)c1	18.3 µM (active)	
Cc1nnc(SCC(=O)Nc2cccc(N)c2)n1-c1ccccc1		-9.23
COc1ccc(C2(c3ccc(OC)cc3)NC(=O)N(CC(=O)Nc3cc(C)on3)C2=O)cc1		-12.7
NC(=O)c1sc2nc3c(c(-c4ccccc4)c2c1N)CCC3	4.11 µM (active)	
CCn1nc(C)c(CNC(=O)C2CCC(=O)N(Cc3cccc(F)c3)C2)c1C (stereo not given)		-6.48
CN(CC(=O)NCCc1ccc(S(N)(=O)=O)cc1)CC(=O)Nc1ccc(F)c(F)c1F		6.42
Cc1ccccc1N1CCN(C2CCCN(C(=O)c3cn4c(C)cccc4n3)C2)CC1 (stereo not given)	16.4 µM (active)	
CCc1cccc(NC(=O)CCCN2C(=O)C(c3ccccc3)Oc3cccnc32)c1 (stereo not given)		-11.3
CCOC(=O)c1c(C)[nH]c(C)c1S(=O)(=O)N(C)CC(=O)Nc1ccccc1C		2.89
COc1cccc(CC(=O)Nc2ccc(-c3csc(C)n3)cc2)c1		-2.46
Cc1ccc(F)cc1NC(=O)CSCc1c(C)noc1C		23.3
Cc1ccc(NC(=O)N2CCC(c3nc4c(nnn4Cc4c(F)cccc4Cl)c(=O)[nH]3)CC2)cc1	18.4 µM (active)	
COc1ccc(CCNC(=O)CSCc2ccc(Br)cc2)cc1OC		-25.8
CCc1ccc(NC(=O)CN2C(=O)COc3ccc(S(=O)(=O)N4CCCC4)cc32)cc1		1.71
C=CCn1c(SCC(=O)NC(=O)Cc2ccccc2)nc2ccccc2c1=O		3.04
COc1cc(NC(=O)c2cc([N+](=O)[O-])ccc2Br)ccc1NC(=O)c1ccco1		25
O=C(/C=C/c1ccccc1)c1ccccc1O		24.6
Cn1cccc1C(=O)OCC(=O)NCCc1ccccc1		0
CN(C)S(=O)(=O)c1cc(NC(=O)CN2C(=O)NC3(CCCc4ccccc43)C2=O)ccc1Cl (stereo not given)	25.9 µM (active)	
Brc1ccc(CN2CC[C@H]3C=CCc4cccc(c43)C2)cc1		-13.4
CCOc1ccc(C(=O)NCC(=O)N2CCN(c3ccc(C(F)(F)F)cn3)CC2)cc1		14.2

Structure (SMILES)	Potency	activity change, negative = inhibition [%]
Cc1cc(C)n2nc(C(=O)Nc3cccc(S(=O)(=O)N4CCOCC4)c3)nc2n1		14.6
CCOC(=O)C1CCN(Cc2c(C(=O)N3CCOCC3)nc3c(C)cccn23)CC1		-5.05
COc1cccc(C(=O)NCCS(=O)(=O)NCC2CCCO2)c1 (stereo not given)		13.3
COc1cccc(-c2nc(CS(=O)(=O)CC(=O)NCCc3ccc(OC)c(OC)c3)c(C)o2)c1		-23.3
CCOc1ccc(NC(=O)c2cc(C)nc3ccccc23)cc1		-8.94
Cc1ccc2nc(NC(=O)C3CCN(S(=O)(=O)c4ccc5c(c4)oc(=O)n5C)CC3)sc2c1	10.3 µM (active)	
COc1ccc(C(=O)COC(=O)CN2C(=O)C3CC=CCC3C2=O)c(OC)c1 (stereo not given)		0
Cc1cccc(OCC(O)CN2CCN(S(=O)(=O)c3ccc(C)cc3C)CC2)c1 (stereo not given)	11.6 µM (active)	
CC(C)(C)NS(=O)(=O)NC(=O)C1=C(N2CCCC2)COC1=O		16.4
O=C(N/N=C/c1cc(Cl)cc([N+](=O)[O-])c1O)C(O)(c1ccccc1)c1ccccc1	16.4 µM (active)	
O=C1CCC/C=C/C[C@@H](CC(=O)N(CCO)Cc2ccccc2)C(=O)NC[C@H](c2ccccc2)O1		17
COc1ccc(C(=O)NC(=S)Nc2ccc(N3CCCC3)cc2)cc1OC		26.5
CCCn1c(C2CCCN2c2nc(-c3ccc(OC)cc3)cs2)nc2ccccc21 (stereo not given)		-17.3
CCOC(=O)N1CCN(C(=O)c2ccccc2SCC(=O)NCC2CCCCC2)CC1		-0.248
COc1ccc(COC(=O)NC(C(=O)O)c2ccccc2)cc1 (stereo not given)		0.779
Nc1c(Cl)cc(-c2csc(N3CCCC3c3nc4cc(Cl)c(Cl)cc4n3CCOCCO)n2)cc1Cl (stereo not given)		-9.47
O=c1cc(CN2CCN(S(=O)(=O)/C=C/c3ccccc3)CC2)c2ccc(O)cc2o1		-1.27
Cc1ccc(S(=O)(=O)N2[C@@H](c3ccccc3F)C(C(=O)O)=CC[C@H]2c2ccc(Cl)cc2)cc1		3.35
COc1ccc(C2(C)ON(c3ccccc3C(F)(F)F)C2=O)cc1 (stereo not given)		-20.7
Cc1ccc(S(=O)(=O)N2CCN(CC(=O)N/N=C/c3cc([N+](=O)[O-])ccc3Cl)CC2)cc1		-1.1
CSc1ccccc1C(=O)OCC(=O)N1CCN(C(C)=O)CC1		6.83
COc1ccc(S(=O)(=O)NCC(=O)NC2CC2)cc1OC		3.84
CC(=O)c1c(C)[nH]c(C(=O)COC(=O)c2cccc(S(=O)(=O)N(C)c3ccccc3)c2)c1C	18.4 µM (active)	
Cc1ccc(C)c(S(=O)(=O)N2CCN(C(=O)Nc3ccccc3)CC2)c1		-17.6
CCOC(=O)CCCCCC(=O)Nc1ccc2c(c1)CC(=O)N([C@@H](C)CO)C[C@H](C)[C@@H](CN(C)Cc1ccccc1)O2		3.52
